Assay results taken from the supplement of paper PMC6555819.

What was measured:
Experiment in all cases: PBM binding z-score (relative to random genomic background probes); higher = stronger binding; sequences stand for … in GC…GCGATTGACAGCGTAGAATGAAGG
[1] = test system: PPARg:RXRa DBDmut IVT, anti-RXR (DBD mutation: RXRa K156A/R161A, NR concentration 270 nM, RXRa partner concentration 90 nM)
How it was run: (§1)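 Binding z-scores were set against random background probes. The data came from custom Agilent 4×180K protein-binding microarrays carrying double-stranded probes with 34-nt variable regions, incubated 1 h with ligand-free nuclear receptor dimers. Partner-specific antibodies detected binding, and scanned fluorescence was regression-normalized.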

[2] = test system: PPARg:RXRa IVT, anti-PPARg (NR concentration 270 nM, RXRa partner concentration 90 nM)
How it was run: as §1

[3] = test system: PPARg DBDmut:RXRa IVT, anti-PPARg (DBD mutation: PPARg1 K132A/R137A, NR concentration 270 nM, RXRa partner concentration 90 nM)
How it was run: as §1

[4] = test system: PPARg DBDmut IVT, anti-PPARg (DBD mutation: PPARg1 K132A/R137A, NR concentration 270 nM)
How it was run: as §1

[5] = test system: PPARg homodimer (NR concentration 180 nM)
How it was run: as §1

[6] = test system: PXR:RXRa (NR concentration 270 nM, RXRa partner concentration 90 nM)
How it was run: as §1

[7] = test system: PXR homodimer (NR concentration 270 nM)
How it was run: as §1

[8] = test system: RARa:RXR (NR concentration 270 nM, RXRa partner concentration 90 nM)
How it was run: as §1

[9] = test system: RARa homodimer (NR concentration 270 nM)
How it was run: as §1

[10] = test system: RARb:RXRa (NR concentration 270 nM, RXRa partner concentration 90 nM)
How it was run: as §1

[11] = test system: RARb homodimer (NR concentration 270 nM)
How it was run: as §1

[12] = test system: RARg:RXRa (NR concentration 270 nM, RXRa partner concentration 90 nM)
How it was run: as §1

[13] = test system: RARg homodimer (NR concentration 270 nM)
How it was run: as §1

[14] = test system: RXRa DBDmut IVT, anti-RXR (DBD mutation: RXRa K156A/R161A, NR concentration 90 nM)
How it was run: as §1

[15] = test system: RXRa homodimer (NR concentration 180 nM)
How it was run: as §1

[16] = test system: THRa:RXRa (NR concentration 90 nM, RXRa partner concentration 90 nM)
How it was run: as §1

[17] = test system: THRa homodimer (NR concentration 90 nM)
How it was run: as §1

[18] = test system: VDR homodimer (NR concentration 270 nM)
How it was run: as §1

Row | Sequence | PBM binding z-score [1] | PBM binding z-score [2] | PBM binding z-score [3] | PBM binding z-score [4] | PBM binding z-score [5] | PBM binding z-score [6] | PBM binding z-score [7] | PBM binding z-score [8] | PBM binding z-score [9] | PBM binding z-score [10] | PBM binding z-score [11] | PBM binding z-score [12] | PBM binding z-score [13] | PBM binding z-score [14] | PBM binding z-score [15] | PBM binding z-score [16] | PBM binding z-score [17] | PBM binding z-score [18]
1 | ATCTCGAGGTAAAGATAGTTCAGTGAATGCAAAT | -0.0258 | 0.54 | 0.0992 | 0.266 | 0.0262 | 2.22 | 0.66 | 0.499 | -0.0875 | 0.896 | 0.904 | 0.819 | 0.829 | -0.272 | 0.518 | 1.5 | -0.16 | 0.272
2 | ACTCGGAGGACAAGGGTCAGAGCTACGCCAGTGA | 0.222 | 1.88 | -0.0175 | 0.0941 | 1.36 | 1.93 | -0.342 | 2.63 | 0.214 | 3.29 | 3.36 | 3.88 | 3.19 | 0.24 | 2.82 | 2.28 | 0.361 | 1.05
3 | CGTCCAAGGTCAAGGTCAGTGATAGAGACTCGAA | 3.79 | 4.5 | 1.28 | 0.138 | 4.99 | 5.05 | 1.18 | 5.44 | 2.41 | 5.73 | 5.36 | 6.7 | 7.67 | 3.76 | 6.55 | 4.48 | 3.93 | 3.53
4 | ACTACCAGGCCAAGTTTGGGTCACTCAAACAAAG | 1.12 | 2.04 | 0.0556 | -0.292 | 0.797 | 0.921 | 0.121 | 1.45 | 0.491 | 2 | 2.49 | 2.52 | 1.72 | 0.137 | 0.944 | 2.86 | 1.72 | 0.598
5 | GGAACGAGGGCAAGTTGATAGCGGAGTTTGATGG | 3.78 | 2.64 | -0.0734 | -0.677 | 0.26 | 0.392 | 0.189 | 0.406 | -0.36 | 2.53 | 1.43 | 1.28 | 1.74 | 2.31 | 0.823 | 1.13 | 0.118 | 1.73
6 | ATATGTAGGTTAAGGGTCATTCAAGTTGGTTCGC | 7.49 | 7.7 | 1.56 | 1.82 | 3.15 | 5.92 | 1.73 | 5.73 | 1.9 | 3.79 | 4.23 | 4.98 | 4.09 | 1.9 | 6.39 | 4.2 | 1.78 | 3.88
7 | TCTCGGAGGACACGAAGGTCAGTGCTTTCCAGAG | 1.42 | 1.08 | -0.7 | -0.641 | 0.926 | 1.54 | 0.566 | 1.52 | -0.39 | 3.29 | 3.9 | 2.87 | 3.49 | 0.969 | 1.47 | 2.73 | 1.06 | 1.39
8 | ATATGTAGGTTAAGGATCATTCAGGTTGGTTCGC | 7.22 | 7.16 | 3.09 | 2.12 | 1.49 | 1.19 | 0.266 | 1.13 | 1.1 | 1.2 | 0.849 | 0.99 | 0.991 | 0.797 | 1.42 | 1.42 | 0.728 | 1.16
